The source of these data is PubChem BioAssay AID1117361 (Southern Research Institute, 2015).

Each structure is given as a SMILES string. Out of some 3,600 compounds screened, about 900 (25%) were called active. No rule for the calls is given here. A selection follows. Measured potencies and affinities stand elsewhere.

In this experiment the target is Protein Tat (Human immunodeficiency virus type 1 group M subtype B (isolate HXB2)) (UniProt P04608). Put plainly: inhibitors of Tat binding to TAR RNA, dose response, counter-screen for Vif-APOBEC3G degradation inhibitor project, biochemical, fluorescence polarization, FAM-labeled TAR RNA (AID 1117361). The following applies: outcome: dose series up to 100 µM unless noted; series mostly up to 100 µM.
Regarding `COc1cccc(-c2nn(C)c3sc(C(=O)Nc4ccc5c(c4)OCCO5)cc23)c1`, the outcome was inactive.
Turning to `Cc1nc(N)nc(C)c1Cc1ccccc1`, the call was inactive.
On to `CCOC(=O)C1=C(N)OC2=C(C(=O)CCC2)C1c1ccc(C)s1` (stereo not given), for which the compound was classed as inactive.
To `O=C(O)Cc1ccc(C(=O)c2ccccc2)s1` belongs “inactive”.
Next, `CCS(=O)(=O)N1CCN(C(=O)CC(C)C)CC1`: “inactive”.
As for `Cn1c(-c2ccc(Cl)cc2)ccc(C#N)c1=O`, the compound was classed as inactive.
To `CCOC(=O)N1CCN(C(=O)c2cnc3n(c2=O)CCS3)CC1` belongs “inactive”; to `CCOC(=O)c1c(NC(=O)C(C)N2CCN(C(=O)c3ccco3)CC2)sc2c1CCCC2` (stereo not given), “inactive”; to `Cn1c(CSc2nnc(SCc3ccccc3)s2)nc2ccccc21`, “inactive”.
Next, `Nc1nc(SCc2ccccc2Cl)n[nH]1`: “inactive”.
To `c1ccc(-n2c(SCc3ccncc3)nnc2-c2ccco2)cc1` belongs “inactive”; to `Nc1ccccc1-c1nnc(SCc2ccccc2Cl)[nH]c1=O`, “inactive”; to `O=C(c1ccc(F)cc1)N1CCC(C(=O)N(Cc2ccccc2)c2ccccc2)CC1`, “inactive”.
On to `CCCCNC(=O)Oc1cccc(N2CCCC2=O)c1`, for which the result was inactive.
For `COCCn1c(N)c(NCc2ccccc2)c(=O)n(CC(=O)Nc2cc(C)ccc2C)c1=O`, the outcome was inactive.
Next, `COc1ccc(C(C)=O)cc1CN1C(=O)NC2(CCCC2)C1=O`: “inactive”; `COc1ccc(S(=O)(=O)N2CCC(NC(=O)OCc3c(Cl)cccc3Cl)CC2)cc1`: “inactive”; `CN1CCN(S(=O)(=O)c2ccc(NC(=O)Nc3cccc(Cl)c3)cc2)CC1`: “inactive”.
To `O=C(CSCc1ccc(Br)cc1)NC1CC1` belongs “inactive”; to `Oc1ccc(/C=C/c2cc(O)cc(O)c2)cc1`, “inactive”; to `COc1ccc(F)cc1S(=O)(=O)Nc1cc2c3c(c1)CC(=O)N3CCC2`, “inactive”.
For the compound `CCC(C)NC(=O)CSc1nc2n[nH]c(C)c2c(=N)n1-c1ccc(OC)cc1` (stereo not given), the compound was classed as inactive.
Turning to `CCOC(=O)C1=C(C)OC(N)=C(C#N)C1c1cc(Cl)c(OCC(N)=O)c(OC)c1` (stereo not given), the call was inactive.
To `CN1C(=O)C2(C(C#N)=C(N)Oc3c2oc(CO)cc3=O)c2ccccc21` (stereo not given) belongs “inactive”; to `Cc1nc2ccc(NC(=O)Cc3cccs3)cc2s1`, “inactive”.
Take `O=C(Cc1cccs1)Nc1cccc(-c2nc3ccccc3o2)c1`: the compound was classed as inactive.
For the compound `Cc1ccc(-c2csc(NC(=O)Cc3cccs3)n2)cc1C`, the outcome was inactive.
In the case of `COC(=O)c1ccccc1NC(=O)CNC(=O)c1ccc(OC)cc1`, the outcome was inactive.
To `COC(=O)C1=C(CSc2nc3ccccc3o2)NC(=O)NC1c1cc(C)ccc1C` (stereo not given) belongs “inactive”; to `COc1ccc(NS(=O)(=O)c2cc(N=Nc3c(O)[nH]c(=O)[nH]c3=O)ccc2Cl)cc1`, “inactive”; to `CC1(C)C2CCC1(C)C(OC(=O)C[n+]1ccccc1)C2` (stereo not given), “inactive”.
Next, `CCc1ccccc1NC(=O)N1CCc2ccccc21`: “inactive”; `CC(=O)Nc1nnc(SCC(=O)N2CCCc3ccccc32)s1`: “inactive”.
As for `COc1ccc(-c2nc(CS(=O)CC(=O)NC3CCCc4ccccc43)c(C)o2)cc1OC` (stereo not given), the compound was called inactive.
As to `Cc1ccc(S(=O)(=O)N2CCCC(C(=O)O)C2)s1` (stereo not given), the compound was classed as inactive.
For the compound `O=S(=O)(c1ccc(Br)s1)N1CCCCC1`, the compound was called inactive.
As to `CCN(CC)CCNC1=NCCn2c1cc1cc(OC)ccc12`, the outcome was inactive.
With `CCc1noc(N)c1C(=O)Nc1ccc(F)c(Cl)c1`, the compound was classed as inactive.
`CCNC(=O)NC(=O)C(C)OC(=O)c1oc2ccc(OCC)cc2c1C` (stereo not given): the call was inactive.
Take `Cc1c(-c2ccccc2)nc2ccccc2c1C(=O)O`: the compound was classed as inactive.
On to `Cc1cc(C#N)c2ccccc2n1`, for which the compound was called inactive.
To `CCCCOc1ccc(C(=O)OC(C)CN(C)C)cc1` (stereo not given) belongs “inactive”; to `Clc1ncnc2scc(-c3ccccc3)c12`, “inactive”.
Next, `CCC(=O)Nc1cccc(Oc2nc(C)cc(C)c2C#N)c1`: “inactive”; `Cc1nn(Cc2ccccc2)c(C)c1NC(=O)c1cc(-c2ccc3c(c2)OCO3)on1`: “inactive”.
To `O=C(OCc1ccc(Cl)cc1)c1cnccn1` belongs “inactive”.
For the compound `NNC(=O)CCN1CCN(C(c2ccccc2)c2ccccc2)CC1`, the outcome was inactive.
In the case of `Cc1ccccc1CS(=O)(=O)CCC(=O)NCCN1CCN(c2cccc(Cl)c2)CC1`, the compound was called inactive.
Next, `O=C(CN1CCN(c2nc(-c3ccccc3)cs2)CC1)Nc1ccc2c(c1)OCO2`: “inactive”; `CCOC(=O)CSc1ncnc2c1cnn2-c1ccc(C)cc1`: “inactive”; `COc1ccc(-n2nnnc2-c2ccccc2)cc1`: “inactive”.
To `COc1cnc(SCc2c(Cl)cccc2Cl)nc1Cl` belongs “inactive”; to `CC(NC(=O)CSc1nnc2n1CCCCC2)c1ccccc1Cl` (stereo not given), “inactive”.
To `Clc1c(-c2nnc3n2CCC3)sc2ccccc12` belongs “inactive”.
With `Cc1cc2cc3c(=O)[nH]c(=O)nc-3n(CC(O)C(O)C(O)CO)c2cc1C` (stereo not given), the outcome was inactive.
Next, `CCCn1nc(NC(=O)c2ccccn2)c2cc3cc(C)ccc3nc21`: “inactive”.
Next, `O=C1COc2ccc(C(=O)CSc3nnc(-c4cccs4)n3Cc3ccccc3)cc2N1`: “inactive”; `COc1cc2ccccc2cc1C(=O)N1CCN(c2ccccc2O)CC1`: “inactive”; `CCOCCNC(=O)c1ccccc1C(=O)NCCOCC`: “inactive”.
Regarding `COc1ccc(Oc2nc(C)cc(C)c2C#N)cc1`, the outcome was inactive.
To `COC(=O)COn1c(-n2nc(C)cc2C)nc2ccccc2c1=O` belongs “inactive”.
For `Cc1ccc(S(=O)(=O)n2ccc(=O)[nH]2)cc1`, the outcome was inactive.
Next, `CCN(CC)C(=O)c1sc(NC(=O)c2ccc3c(c2)OCO3)c(C#N)c1C`: “inactive”; `CCOC(=O)c1c(NC(=O)c2cc(CC(C)C)on2)sc(C(C)=O)c1C`: “inactive”.
To `O=C(COC(=O)C12CC3CC(CC(Br)(C3)C1)C2)Nc1ccc2[nH]c(=O)[nH]c2c1` belongs “inactive”; to `COc1cc(CC(=O)NCC(C)(C)N2CCOCC2)cc(OC)c1OC`, “inactive”; to `CCC(Sc1nc(-c2ccccc2)cc(=O)[nH]1)C(=O)O` (stereo not given), “inactive”.
Next, `N#C/C=C\Oc1ccc(Cl)cc1N`: “inactive”; `COc1ccccc1OCCOc1ccccc1/C=N/n1cnnc1`: “inactive”; `Cc1c(C(=O)N2CCN(c3ccccc3F)CC2)sc2nc(-c3ccccc3)cn12`: “inactive”.
Consider `CN(c1ccc(C(=O)N2CCc3ccccc3C2)cc1)S(C)(=O)=O`, for which the result was inactive.
Regarding `COc1ccc(C)cc1NC(=O)COC(=O)CCC(=O)c1cccs1`, the compound was classed as inactive.
Consider `CCn1c(N)c(C(=O)NCc2ccc3c(c2)OCO3)sc1=S`, for which the result was inactive.
For `CCCn1nc2cc(C(=O)NCc3ccc4c(c3)OCO4)ccc2c1OCC`, the result was inactive.
To `CCOC(=O)c1c(C)c(/C=N/Nc2ccccc2)n(C)c1C` belongs “inactive”; to `COC(=O)C1=C(O)/C(=C/c2cccc(OC)c2O)N=C1C`, “inactive”; to `COC(=O)C1=C(O)/C(=C\c2ccc(CNC(=O)C(=O)Nc3ccc(C)c(C)c3)o2)N=C1C`, “inactive”.
Next, `CCC(C)Nc1nc2c(c(=O)[nH]c(=O)n2C)n1CCC(C)C` (stereo not given): “inactive”; `COC(=O)c1cn[nH]c1NC(=S)Nc1ccc(C)cc1Cl`: “inactive”.
Regarding `CCCCNC(=O)C1CCCN(S(=O)(=O)c2ccc(-n3cnnn3)cc2)C1` (stereo not given), the result was inactive.
To `CCN(CC)c1ccc(C2C3CCCCC3(O)CCN2CC(=O)Nc2ccccc2)cc1` (stereo not given) belongs “inactive”; to `COc1ccccc1NC(=O)c1cc2ccccc2o/c1=N\O`, “inactive”; to `CC1CN(S(=O)(=O)c2cc(C(=O)NCc3ccncc3)ccc2Cl)CC(C)O1` (stereo not given), “inactive”.
Next, `Cc1ccc(Cn2ccc(NC(=O)c3cc(-c4cccc(Cl)c4)on3)n2)cc1`: “inactive”; `COc1ccc(NC(=O)C2CCCNC2)cc1OCC(C)C` (stereo not given): “inactive”; `O=c1c2c(nc(NCCO)n1CC1CCCCC1)-c1ccccc1CC21CCCC1`: “inactive”.
As to `CC(Sc1nnnn1C)C(=O)Nc1ccccc1-c1ccccc1` (stereo not given), the result was inactive.
For the compound `CCOC(=O)CCC(=O)N1CCNC(=O)C1`, the compound was called inactive.
Next, `CCNC(=O)c1ccc(-n2nc(C(F)(F)F)c3c2CCCC3)cc1`: “inactive”.
To `CS(=O)(=O)c1ccc2nnn(OCC(=O)Nc3cccc(C#N)c3)c2c1` belongs “inactive”.
Next, `Cc1cccc2c1NC1(CCCC1)CC2C` (stereo not given): “inactive”.
As to `O=C(NCCCN1CCOCC1)C1CC(=O)N(CCc2ccccc2)C1` (stereo not given), the call was inactive.
To `CCN(CC)c1ccc(NC(=O)c2c(C)noc2C)cc1` belongs “inactive”; to `O=C(c1ccc2c(c1)[nH]c(=S)n1c3ccccc3nc21)N1CCN(c2cccc(Cl)c2)CC1`, “inactive”.
To `COc1ccc(S(=O)(=O)N2CCC(C(=O)NCc3cccnc3)CC2)cc1Cl` belongs “inactive”.
For the compound `COc1cc(NC(=O)c2cc3nc(-c4ccccc4)cc(-c4ccccc4)n3n2)cc(OC)c1OC`, the compound was classed as inactive.
Next, `CC(=O)c1cccc(NC(=O)CC2Oc3ccc(C)cc3NC2=O)c1` (stereo not given): “inactive”; `O=C(CCNS(=O)(=O)c1ccc(Cl)cc1)NCc1cccnc1`: “inactive”.
For `C=C(C)C1CC=C(C)/C(=N\NC(=O)CCC(=O)Nc2ccc(C)c(C)c2)C1` (stereo not given), the compound was called inactive.
Take `CC(C)CCNC(=O)Cn1c2c(c(-c3ccccc3Cl)cc1=O)CCC2`: the outcome was inactive.
For the compound `O=c1c2c([nH]c3ccccc13)CCCCCC2`, the call was inactive.
To `FC(F)(F)C1=Nc2cccc3cccc(c23)N1` belongs “inactive”; to `CCc1nc(-c2ccc(C)nc2OC)no1`, “inactive”.
To `CS(=O)(=O)c1ccc(C(=O)Nc2nc(-c3ccco3)c(-c3ccco3)s2)cc1` belongs “inactive”; to `COc1ccc(NC(=O)CSc2nc3c(cc2C#N)CN(C)CC3)cc1`, “inactive”; to `O=S(=O)(N1CCOCC1)N1CCCN(S(=O)(=O)N2CCOCC2)CC1`, “inactive”.
To `Cc1c(C(=O)N2CCCCC2)nnn1-c1nonc1N` belongs “inactive”.
With `CCOC(=O)N1CCC(N2C(=O)c3ccccc3C2Nc2ccccc2)CC1` (stereo not given), the call was inactive.
To `COc1ccc(-c2noc(Cc3ccc(Cl)cc3)n2)cc1OC` belongs “inactive”; to `COc1ccc(C(=O)n2nc(-c3ccc(Cl)cc3)nc2N)cc1OC`, “inactive”.
Regarding `Cc1cc(C)c2c(=N)c3ccccc3n(CCCCCCCCn3c4ccccc4c(=N)c4c(C)cc(C)nc43)c2n1`, the outcome was inactive.
Take `COc1cccc(OC)c1OCCCc1c(C)n[nH]c1C`: the call was inactive.
As for `O=C(N/C(=C/c1ccc(Cl)cc1)c1nc2ccccc2[nH]1)c1ccco1`, the outcome was inactive.
Next, `COc1cccc(C(=O)Nc2nc3ccccc3[nH]2)c1`: “inactive”.
Regarding `CCN(CC)C(=O)CCNS(=O)(=O)c1ccc(C)cc1`, the result was inactive.
